This is an account of results in PubChem BioAssay (EPA / NIEHS).

“And” between values parts separate entries of the source, which are not always exact repeats. Identical values can stand only once. Results filed as inconclusive are left out. Where a structure was tested more than once in an assay, its records may differ in their call. The source made the active and inactive calls. The calls were made as follows, unless noted: active = hit-call score of the fitted dose curve at least 0.9, where 1 is the maximum; inactive = score below 0.9.

Usually AC50 stands for the concentration at which the activity in the assay is half-maximal.

Test [1] addresses Myc proto-oncogene protein (Homo sapiens) (UniProt P01106). Briefly: ATG_Myc_CIS: Attagene CIS-FACTORIAL HepG2 Assay for human Myelocytomatosis (Myc) Proto-Oncogene Transcription Factor (AID 2282990). Conditions: HepG2, Attagene cis-reporter transcription factor activity; actives raise or lower the signal. A digest of the protocol: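 HepG2 cells transiently transfected with multiple cis-promoter-driven reporter transcription units, so endogenous TF activity is read. After 24 h compound exposure, reporter mRNA was quantified by RT-PCR, 6-FAM labelling, HpaI digestion and capillary electrophoresis; bidirectional fit versus DMSO.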

The nature of test [2]: ATG_NF_kB_CIS: Attagene CIS-FACTORIAL HepG2 Assay for human Nuclear Factor Kappa B (NF-kB) (AID 2282991). Conditions: HepG2 Attagene cis-factorial NF-kB reporter mRNA; actives raise or lower the signal. A digest of the protocol: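 Transient MRTU transfection of human HepG2 liver cells → 24 h chemical exposure → total RNA, oligo(dT) RT → PCR, 6-FAM primer extension, HpaI digest 2 h 37 C → CE fragment analysis. Bidirectional fitting, DMSO negative control.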

The nature of test [3]: ATG_NRF2_ARE_CIS: Attagene CIS-FACTORIAL HepG2 Assay for human Nuclear Factor Erythroid 2 Related Factor 2 (NFR2) response to Antioxidant Response Elements (ARE) (AID 2282992).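 As to AC50: reporter mRNA level measured by RT-PCR and capillary electrophoresis fluorescence.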 Conditions: HepG2 Attagene ARE/NRF2 reporter, transcription factor activity; actives raise or lower the signal. A digest of the protocol:
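HepG2 cells transiently transfected with multiplexed cis-element reporter constructs, 24 h after chemical dosing; reporter mRNA quantified by RT-PCR, fluorescent primer extension, HpaI digestion and capillary electrophoresis. Bidirectional fit relative to DMSO.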

Test [4] in a line: ATG_Oct_MLP_CIS: Attagene CIS-FACTORIAL HepG2 Assay for human Octamer-Binding Transcription Factor (Oct) (AID 2282993). To be noted: HepG2 Attagene cis-factorial Oct reporter, mRNA; actives raise or lower the signal. A digest of the protocol: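 Readout is reporter transcript level from RT-PCR with fluorescent primer extension and capillary electrophoresis, fitted in both directions against DMSO. Transfected HepG2 reporter units report endogenous factor activity after 24 h dosing.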

The target in test [5] is Cellular tumor antigen p53 (Homo sapiens) (UniProt P04637). In words: ATG_p53_CIS: Attagene CIS-FACTORIAL HepG2 Assay for human p53 Transcription Factor (AID 2282994). To be noted: HepG2 p53 cis-element reporter, Attagene mRNA; actives raise or lower the signal. A digest of the protocol: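 HepG2 cells transiently transfected with cis-regulated multiple reporter transcription units, dosed 24 h. Reporter mRNA measured by RT-PCR, 6-FAM primer extension, HpaI digestion and capillary electrophoresis; bidirectional fit relative to DMSO.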
Chain of Cellular tumor antigen p53 (Homo sapiens) (P04637 whole entry, looked up): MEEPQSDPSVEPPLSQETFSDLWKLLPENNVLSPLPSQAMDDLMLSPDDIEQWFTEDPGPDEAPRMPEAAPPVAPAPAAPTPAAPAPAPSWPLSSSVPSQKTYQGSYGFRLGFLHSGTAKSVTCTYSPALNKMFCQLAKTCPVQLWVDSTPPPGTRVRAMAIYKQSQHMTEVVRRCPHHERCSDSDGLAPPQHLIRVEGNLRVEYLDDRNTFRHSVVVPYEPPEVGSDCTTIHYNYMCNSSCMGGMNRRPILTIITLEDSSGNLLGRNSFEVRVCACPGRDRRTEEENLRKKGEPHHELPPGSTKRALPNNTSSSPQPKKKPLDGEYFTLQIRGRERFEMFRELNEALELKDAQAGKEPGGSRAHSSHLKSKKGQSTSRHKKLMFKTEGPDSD

The nature of test [6]: BSK_3C_TissueFactor: BioMAP Diversity Plus: 3C Assay for Tissue Factor Biomarker Activity (AID 2282997). To be noted: BioMAP 3C HUVEC, tissue factor biomarker readout; actives raise or lower the signal. A digest of the protocol:
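Human vascular primary cells (umbilical vein endothelium) received test chemical; Tissue Factor was determined by ELISA at 24 h, and both gain and loss of signal versus DMSO were fitted.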

Test [7] is described as follows: BSK_3C_uPAR: BioMAP Diversity Plus: 3C Assay for Urokinase-type plasminogen activator receptor (uPAR) Biomarker Activity (AID 2282998). Conditions: BioMAP 3C HUVEC, uPAR biomarker ELISA; actives raise or lower the signal. A digest of the protocol:
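Cell-surface uPAR on HUVEC (3C system) read by ELISA at 24 h post-treatment, with DMSO as baseline and fitting in both directions. Parallel cultures stained with SRB to flag overt cytotoxicity.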
(In general: ELISA stands for enzyme-linked immunosorbent assay.)

Test [8] in a line: BSK_3C_VCAM1: BioMAP Diversity Plus: 3C Assay for Vascular cell adhesion molecule 1 (VCAM1) Biomarker Activity (AID 2282999). To be noted: BioMAP 3C HUVEC, VCAM1 ELISA, cytokine-stimulated; actives raise or lower the signal. A digest of the protocol:
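Human umbilical vein endothelial cells were dosed with compound for 24 h, after which cell-surface VCAM-1 was quantified by ELISA. Bidirectional curve fitting used DMSO as negative control and activity baseline.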

Test [9] is described as follows: BSK_4H_Eotaxin3: BioMAP Diversity Plus: 4H Assay for Eotaxin 3 Biomarker Activity (AID 2283000).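 As to outcome: CCL26 protein level quantified by ELISA in parallel with SRB cytotoxicity check.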 To be noted: primary human endothelial cells (HUVEC); actives raise or lower the signal. A digest of the protocol: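 Readout is Eotaxin-3 (CCL26) level by ELISA in primary human umbilical vein endothelial cells harvested 24 h after chemical exposure; activity fitted in both directions against DMSO control.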

The target of test [10] is human Peroxisome Proliferator-activated Receptor alpha (PPARa), PPARA (gene 5465) (UniProt Q07869). Briefly: ATG_PPARa_TRANS: Attagene TRANS-FACTORIAL HepG2 Assay for human Peroxisome Proliferator-activated Receptor alpha (PPARa) (AID 2283001; active = hit-call score of the fitted dose curve at least 0.9, where 1 is the maximum). A digest of the protocol: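 HepG2 cells transiently transfected with multiplexed GAL4-UAS reporter units and chimeric NR-Gal4 constructs were dosed for 24 h. Reporter mRNA was measured by RT-PCR with fluorescent labelling and capillary electrophoresis; gain of signal fitted against DMSO.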
Chain of human Peroxisome Proliferator-activated Receptor alpha (PPARa), PPARA (gene 5465) (Q07869 whole entry, looked up, the tested form may be a part): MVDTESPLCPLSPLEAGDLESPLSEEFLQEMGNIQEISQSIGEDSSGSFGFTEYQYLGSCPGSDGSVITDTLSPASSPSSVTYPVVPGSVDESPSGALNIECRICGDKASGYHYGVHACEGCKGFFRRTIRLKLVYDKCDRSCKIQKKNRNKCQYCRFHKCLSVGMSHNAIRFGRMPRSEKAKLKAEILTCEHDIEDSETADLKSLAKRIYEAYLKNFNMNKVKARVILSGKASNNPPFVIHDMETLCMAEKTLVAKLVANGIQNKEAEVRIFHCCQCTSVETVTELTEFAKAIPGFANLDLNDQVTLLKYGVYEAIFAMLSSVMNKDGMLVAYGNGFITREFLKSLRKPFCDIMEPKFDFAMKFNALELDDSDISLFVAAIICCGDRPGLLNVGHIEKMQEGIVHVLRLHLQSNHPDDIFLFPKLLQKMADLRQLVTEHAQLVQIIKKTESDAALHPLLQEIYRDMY

In test [11] the target is human Peroxisome Proliferator-activated Receptor delta (PPARd), PPARD (gene 5467) (UniProt Q03181). Briefly: ATG_PPARd_TRANS: Attagene TRANS-FACTORIAL HepG2 Assay for human Peroxisome Proliferator-activated Receptor delta (PPARd) (AID 2283002; active = hit-call score of the fitted dose curve at least 0.9, where 1 is the maximum). A digest of the protocol: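 HepG2 cells transiently transfected with multiplexed GAL4-UAS reporter units and exogenous chimeric NR-Gal4 proteins; 24 h compound exposure. Reporter mRNA measured by RT-PCR, 6-FAM labelling, HpaI digestion and capillary electrophoresis; gain of signal versus DMSO.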
Chain of human Peroxisome Proliferator-activated Receptor delta (PPARd), PPARD (gene 5467) (Q03181 whole entry, looked up, the tested form may be a part): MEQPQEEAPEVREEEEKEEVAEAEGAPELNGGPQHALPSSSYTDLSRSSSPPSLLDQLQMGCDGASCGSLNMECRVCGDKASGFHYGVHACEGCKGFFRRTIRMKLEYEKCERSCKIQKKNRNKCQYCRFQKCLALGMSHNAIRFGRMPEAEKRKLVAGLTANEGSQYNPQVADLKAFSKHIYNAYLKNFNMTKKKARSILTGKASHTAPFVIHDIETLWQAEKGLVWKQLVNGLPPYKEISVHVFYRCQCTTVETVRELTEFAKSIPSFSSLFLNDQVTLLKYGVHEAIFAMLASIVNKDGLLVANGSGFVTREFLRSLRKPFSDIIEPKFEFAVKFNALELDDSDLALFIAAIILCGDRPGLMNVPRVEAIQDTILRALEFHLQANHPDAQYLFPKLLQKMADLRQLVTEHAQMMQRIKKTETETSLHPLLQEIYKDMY

Read-out in test [12]: Intercellular Adhesion Molecule 1 (ICAM1), ICAM1 (gene 3383)
Briefly: BSK_3C_ICAM1: BioMAP Diversity Plus: 3C Assay for Intercellular Adhesion Molecule 1 (ICAM1) Biomarker Activity (AID 2283003). To be noted: primary human endothelial cells (HUVEC); actives raise or lower the signal. A digest of the protocol: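 Human vascular endothelial primary cells, 3C conditions, 24 h treatment. ICAM-1 by ELISA.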

Test [13] concerns the target human Retinoic Acid Receptor beta (RARb), RARB (gene 5915) (UniProt P10826). In words: ATG_RARb_TRANS: Attagene TRANS-FACTORIAL HepG2 Assay for human Retinoic Acid Receptor beta (AID 2283004; active = hit-call score of the fitted dose curve at least 0.9, where 1 is the maximum). A digest of the protocol: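 Readout is reporter mRNA induction: RNA reverse-transcribed, PCR-amplified, FAM-labelled, HpaI-cut and resolved by capillary electrophoresis. Transiently transfected HepG2 cells carrying exogenous NR–Gal4 chimeras were dosed for 24 h; activity fitted upward relative to DMSO.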

Test [14] has as its target Retinoic acid receptor alpha (Homo sapiens) (UniProt P10276). In words: ATG_RARa_TRANS: Attagene TRANS-FACTORIAL HepG2 Assay for human Retinoic Acid Receptor alpha (RARa) (AID 2283005; active = hit-call score of the fitted dose curve at least 0.9, where 1 is the maximum). A digest of the protocol:
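HepG2 cells transiently transfected with multiple reporter units expressing chimeric RARα-GAL4 fusion, with GAL4-UAS-driven reporters. After 24 h compound exposure, reporter mRNA induction quantified by RT-PCR and capillary electrophoresis with fluorescent labeling; gain-of-signal fitted relative to DMSO control.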

Test [15] is described as follows: BSK_3C_Proliferation: Cell Proliferation Assessment in the BioMAP Diversity Plus: 3C Assay (AID 2283006).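 Also: potency may reflect either rise or fall in cell number versus DMSO.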 Conditions: primary human endothelial cells (HUVEC). A digest of the protocol:
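Proliferation of human vascular endothelial primary cells after 48 h dosing, quantified as SRB-stained protein at 560 nm relative to DMSO.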

The target of test [16] is Peroxisome proliferator-activated receptor gamma (Homo sapiens) (UniProt P37231). Briefly: ATG_PPARg_TRANS: Attagene TRANS-FACTORIAL HepG2 Assay for human Peroxisome Proliferator-activated Receptor-gamma (PPARg) (AID 2283007; active = hit-call score of the fitted dose curve at least 0.9, where 1 is the maximum). A digest of the protocol:
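Transient transfection of HepG2 with GAL4-UAS-driven reporter units; chemical dosing 24 h; total RNA → oligo(dT) RT → PCR with reporter primers → 6-FAM primer extension → HpaI digest 2 h 37 C → capillary electrophoresis. Positive direction vs DMSO.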

Test [17] has as its target human Retinoic Acid Receptor gamma (RARg), RARG (gene 5916) (UniProt P13631). In words: ATG_RARg_TRANS: Attagene TRANS-FACTORIAL HepG2 Assay for human Retinoic Acid Receptor gamma (RARg) (AID 2283009; active = hit-call score of the fitted dose curve at least 0.9, where 1 is the maximum;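 as to AC50: AC50 is for reporter induction above DMSO meaning RARg activation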). A digest of the protocol:
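HepG2, RARg-GAL4 TRANS system, 24 h exposure; reporter mRNA by RT-PCR + CE fluorescence; increase over DMSO.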

In test [18] the target is human RAR-related Orphan Receptor beta (RORb), RORB (gene 6096) (UniProt Q92753). Briefly: ATG_RORb_TRANS: Attagene TRANS-FACTORIAL HepG2 Assay for human RAR-related Orphan Receptor beta (RORb) (AID 2283010; active = hit-call score of the fitted dose curve at least 0.9, where 1 is the maximum). A digest of the protocol: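 In this TRANS-format test, human HepG2 cells express chimeric NR-Gal4 fusion proteins driving GAL4-UAS reporters. After 24 h dosing, reporter transcripts are measured by fluorescent RT-PCR/capillary electrophoresis, with DMSO as negative control.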
Chain of human RAR-related Orphan Receptor beta (RORb), RORB (gene 6096) (Q92753 whole entry, looked up, the tested form may be a part): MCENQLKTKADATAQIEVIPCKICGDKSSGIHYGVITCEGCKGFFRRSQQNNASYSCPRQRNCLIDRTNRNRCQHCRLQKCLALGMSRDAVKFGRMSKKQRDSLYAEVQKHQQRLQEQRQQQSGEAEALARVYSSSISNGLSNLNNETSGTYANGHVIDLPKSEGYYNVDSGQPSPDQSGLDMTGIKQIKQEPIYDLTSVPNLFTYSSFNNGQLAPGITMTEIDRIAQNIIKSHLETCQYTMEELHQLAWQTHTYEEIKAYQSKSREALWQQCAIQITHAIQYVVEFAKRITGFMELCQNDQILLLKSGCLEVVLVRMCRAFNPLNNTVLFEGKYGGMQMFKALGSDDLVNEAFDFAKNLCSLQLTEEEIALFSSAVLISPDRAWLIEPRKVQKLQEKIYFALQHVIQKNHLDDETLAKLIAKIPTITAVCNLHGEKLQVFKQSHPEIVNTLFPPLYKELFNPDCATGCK

The target in test [19] is Nuclear receptor subfamily 1 group I member 2 (Homo sapiens) (UniProt O75469). In words: ATG_PXR_TRANS: Attagene TRANS-FACTORIAL HepG2 Assay for human Pregnane X Receptor (PXR) (AID 2283008; active = hit-call score of the fitted dose curve at least 0.9, where 1 is the maximum). A digest of the protocol: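 HepG2 cells transiently transfected with GAL4-UAS reporter units and PXR-Gal4 chimera, exposed 24 h. Reporter mRNA quantified by RT-PCR, fluorescent labelling, HpaI digestion and capillary electrophoresis; gain of signal vs DMSO.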
Chain of Nuclear receptor subfamily 1 group I member 2 (Homo sapiens) (O75469 whole entry, looked up, the tested form may be a part): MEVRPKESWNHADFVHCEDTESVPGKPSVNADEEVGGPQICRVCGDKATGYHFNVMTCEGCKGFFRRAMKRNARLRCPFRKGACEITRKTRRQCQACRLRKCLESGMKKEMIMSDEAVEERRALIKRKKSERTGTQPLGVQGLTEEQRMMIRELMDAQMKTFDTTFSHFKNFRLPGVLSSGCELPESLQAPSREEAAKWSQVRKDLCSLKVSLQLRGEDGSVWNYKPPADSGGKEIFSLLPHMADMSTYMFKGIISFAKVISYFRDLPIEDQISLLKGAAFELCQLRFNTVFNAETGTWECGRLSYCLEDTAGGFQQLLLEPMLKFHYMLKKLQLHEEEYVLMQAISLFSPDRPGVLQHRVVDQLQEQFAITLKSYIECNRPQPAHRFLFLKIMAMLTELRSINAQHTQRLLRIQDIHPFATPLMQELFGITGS

Test [20] addresses human RAR-related Orphan Receptor gamma (RORg), RORC (gene 6097) (UniProt P51449). Briefly: ATG_RORg_TRANS: Attagene TRANS-FACTORIAL HepG2 Assay for human RAR-related Orphan Receptor gamma (RORg) (AID 2283011; active = hit-call score of the fitted dose curve at least 0.9, where 1 is the maximum). A digest of the protocol:
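Transient MRTU transfection of HepG2 (TRANS format, exogenous NR-Gal4 chimera). 24 h dosing. Total RNA → oligo(dT) RT → PCR → 6-FAM labelling → HpaI cut → CE. Gain vs DMSO.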

Chain of human Retinoic Acid Receptor gamma (RARg), RARG (gene 5916) (P13631 whole entry, looked up, the tested form may be a part): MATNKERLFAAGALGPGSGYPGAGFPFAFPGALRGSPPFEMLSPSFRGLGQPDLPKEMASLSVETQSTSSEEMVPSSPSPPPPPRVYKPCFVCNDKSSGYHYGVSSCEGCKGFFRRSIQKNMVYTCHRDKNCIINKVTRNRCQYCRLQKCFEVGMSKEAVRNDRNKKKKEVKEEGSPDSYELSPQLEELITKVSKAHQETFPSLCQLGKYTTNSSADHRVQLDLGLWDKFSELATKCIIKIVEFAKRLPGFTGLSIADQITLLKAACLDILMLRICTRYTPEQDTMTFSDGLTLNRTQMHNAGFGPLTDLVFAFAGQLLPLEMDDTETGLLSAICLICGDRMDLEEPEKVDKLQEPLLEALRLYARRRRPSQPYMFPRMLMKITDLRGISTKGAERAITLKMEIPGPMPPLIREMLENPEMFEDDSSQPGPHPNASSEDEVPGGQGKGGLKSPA
Chain of Peroxisome proliferator-activated receptor gamma (Homo sapiens) (P37231 whole entry, looked up, the tested form may be a part): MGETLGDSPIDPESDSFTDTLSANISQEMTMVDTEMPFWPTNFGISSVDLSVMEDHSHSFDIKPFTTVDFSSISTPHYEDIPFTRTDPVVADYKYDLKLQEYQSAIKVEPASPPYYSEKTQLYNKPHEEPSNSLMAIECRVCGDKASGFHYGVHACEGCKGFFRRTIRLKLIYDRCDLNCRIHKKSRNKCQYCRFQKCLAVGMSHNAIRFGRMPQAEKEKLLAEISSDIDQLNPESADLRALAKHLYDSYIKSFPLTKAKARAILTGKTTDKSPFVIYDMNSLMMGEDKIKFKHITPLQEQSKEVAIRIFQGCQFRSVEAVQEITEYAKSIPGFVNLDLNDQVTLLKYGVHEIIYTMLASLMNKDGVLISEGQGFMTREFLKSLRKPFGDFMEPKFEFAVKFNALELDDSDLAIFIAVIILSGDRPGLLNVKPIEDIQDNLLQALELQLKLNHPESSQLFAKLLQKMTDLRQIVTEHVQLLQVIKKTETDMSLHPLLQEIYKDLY
Chain of Myc proto-oncogene protein (Homo sapiens) (P01106 whole entry, looked up): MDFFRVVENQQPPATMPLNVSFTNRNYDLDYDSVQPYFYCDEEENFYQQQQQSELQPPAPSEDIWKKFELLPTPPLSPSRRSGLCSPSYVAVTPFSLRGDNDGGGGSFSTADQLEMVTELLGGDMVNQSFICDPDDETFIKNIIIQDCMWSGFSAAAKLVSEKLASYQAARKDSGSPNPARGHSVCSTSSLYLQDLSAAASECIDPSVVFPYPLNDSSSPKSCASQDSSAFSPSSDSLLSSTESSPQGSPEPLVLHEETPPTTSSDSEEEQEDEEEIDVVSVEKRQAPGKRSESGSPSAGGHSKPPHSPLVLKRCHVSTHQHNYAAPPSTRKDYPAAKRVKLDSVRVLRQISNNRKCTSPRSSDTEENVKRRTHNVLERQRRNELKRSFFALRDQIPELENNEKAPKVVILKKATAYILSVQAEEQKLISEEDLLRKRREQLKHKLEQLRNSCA
Chain of human Retinoic Acid Receptor beta (RARb), RARB (gene 5915) (P10826 whole entry, looked up, the tested form may be a part): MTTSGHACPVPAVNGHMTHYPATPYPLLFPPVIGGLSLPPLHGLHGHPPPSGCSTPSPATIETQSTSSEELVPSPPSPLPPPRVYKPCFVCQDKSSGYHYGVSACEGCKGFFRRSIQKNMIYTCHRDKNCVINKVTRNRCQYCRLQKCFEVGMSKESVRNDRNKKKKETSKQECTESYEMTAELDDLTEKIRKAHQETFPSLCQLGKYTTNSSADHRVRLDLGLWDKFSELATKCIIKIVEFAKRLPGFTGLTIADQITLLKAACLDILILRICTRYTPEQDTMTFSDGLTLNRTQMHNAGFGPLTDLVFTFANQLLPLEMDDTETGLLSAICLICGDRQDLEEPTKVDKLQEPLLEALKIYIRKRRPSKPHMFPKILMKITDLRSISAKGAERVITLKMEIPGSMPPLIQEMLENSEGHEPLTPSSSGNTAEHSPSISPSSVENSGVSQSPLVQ
Chain of Retinoic acid receptor alpha (Homo sapiens) (P10276 whole entry, looked up, the tested form may be a part): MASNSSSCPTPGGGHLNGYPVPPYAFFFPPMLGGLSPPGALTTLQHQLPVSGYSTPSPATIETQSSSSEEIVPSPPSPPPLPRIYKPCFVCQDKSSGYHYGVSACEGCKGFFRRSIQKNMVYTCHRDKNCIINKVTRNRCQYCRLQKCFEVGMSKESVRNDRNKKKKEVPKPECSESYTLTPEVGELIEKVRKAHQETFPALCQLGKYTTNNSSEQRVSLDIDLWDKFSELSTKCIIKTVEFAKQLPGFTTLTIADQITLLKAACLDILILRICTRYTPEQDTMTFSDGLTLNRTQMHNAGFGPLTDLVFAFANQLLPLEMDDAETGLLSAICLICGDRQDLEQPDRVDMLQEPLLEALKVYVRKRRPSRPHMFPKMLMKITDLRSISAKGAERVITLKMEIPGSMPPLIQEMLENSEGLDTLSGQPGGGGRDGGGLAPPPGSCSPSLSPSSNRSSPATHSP

For `CC(C)CCCCCCc1ccc(O)cc1`, the AC50 in [1] was 15.4 µM (active); in test [2], 11.1 µM (active); in [3], 8.96 µM (active) and 11.1 µM (active) and 9.16 µM (active); in test [4], 17.4 µM (active) and 17.1 µM (active); in test [5], 20.1 µM (active) and 20.3 µM (active); in [6], 9.54 µM (active). Further, the AC50 was 9.68 µM (active) in [7]; 7.98 µM (active) in test [8]; 10.6 µM (active) in [9]; 11.2 µM (active) in [12]; 4.54 µM (active) in test [15]; 11.1 µM (active) in test [16]. Moreover, in [17], the AC50 was 14.2 µM (active). The result in test [1], in test [2], in [3], in test [4], in [5] and in test [10] was inactive. In addition, the molecule was classed as inactive in test [11], in test [13], in test [14], in test [16], in test [17] and in [18].

Regarding `O=C(Nc1ccc([N+](=O)[O-])cc1Cl)c1cc(Cl)ccc1O`, the outcome in test [1], in test [11], in test [13], in test [14], in test [16] and in test [19] was inactive. Besides, the result in test [17] and in [18] was inactive. In addition, the AC50 in test [2] was 1.17 µM (active); in test [3], 544 nM (active); in test [4] it was 700 nM (active); in test [5] it was 700 nM (active); in test [8] it was 0.189 µM (active); in [9], 0.148 µM (active). Further, the figures for the concentration at half-maximal activity (AC50) in [12] and in test [15] were 20 µM (active) and 0.313 µM (active), respectively.

Turning to `C[C@]12C[C@H](O)[C@H]3[C@@H](CCC4=CC(=O)CC[C@@]43C)[C@@H]1CC[C@@H]2C(=O)CO`, the molecule was called inactive in test [1], in test [2], in test [3], in [4], in test [5] and in test [8]. Also, the outcome in test [9], in test [10], in test [11], in test [12], in [13] and in [16] was inactive. Besides, the molecule was called inactive in test [19] and in test [20]. Besides, the half-maximal activity concentration (AC50) in test [15] is 29 µM (active); in test [19], 27.7 µM (active) and 11.4 µM (active).
